# Results reported in the supplement of paper PMC12282887.
# ± gives the standard deviation of the averaged measurements.
# System: E. coli BW25113 marRABp lux reporter
# Test: promoter activity interaction Z-score (Lux/OD deviation from empty-vector control); higher = stronger promoter induction by the compound
# Procedure: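 E. coli BW25113 (wild type or ΔmarA/ΔsoxS/Δrob) carrying pTU175 luxCDABE promoter reporters was grown in LB in 384-well plates at 37°C with each of 94 compounds at 4 two-fold concentrations, in biological duplicates. Luminescence and OD600 were read every 30 min for 12 h and integrated as AUC over 8 h (0-8 h WT, 1-9 h mutants). Lux AUC was divided by OD AUC; the interaction score is the residual of a Huber robust fit of each promoter against the empty-vector control, then Z-transformed per promoter.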
smiles,measurement,setting,value
C[C@@H]1O[C@@H]1P(=O)(O)O [Fosfomycin],promoter activity interaction Z-score,"0.011 µg/ml, genetic background: wild type",0.112 ± 0.27
same,promoter activity interaction Z-score,"0.011 µg/ml, genetic background: ΔmarA",0.0292 ± 0.18
same,promoter activity interaction Z-score,"0.011 µg/ml, genetic background: Δrob",-0.0327 ± 0.12
same,promoter activity interaction Z-score,"0.011 µg/ml, genetic background: ΔsoxS",0.00491 ± 0.17
same,promoter activity interaction Z-score,"0.023 µg/ml, genetic background: wild type",0.0365 ± 0.015
same,promoter activity interaction Z-score,"0.023 µg/ml, genetic background: ΔmarA",0.0557 ± 0.48
same,promoter activity interaction Z-score,"0.023 µg/ml, genetic background: Δrob",-0.0686 ± 0.17
same,promoter activity interaction Z-score,"0.023 µg/ml, genetic background: ΔsoxS",-0.0756 ± 0.00091
same,promoter activity interaction Z-score,"0.046 µg/ml, genetic background: wild type",-0.461 ± 0.53
same,promoter activity interaction Z-score,"0.046 µg/ml, genetic background: ΔmarA",-0.206 ± 0.0084
same,promoter activity interaction Z-score,"0.046 µg/ml, genetic background: Δrob",-0.0852 ± 0.1
same,promoter activity interaction Z-score,"0.046 µg/ml, genetic background: ΔsoxS",0.136 ± 0.17
same,promoter activity interaction Z-score,"0.091 µg/ml, genetic background: wild type",1.62 ± 0.061
same,promoter activity interaction Z-score,"0.091 µg/ml, genetic background: ΔmarA",1.31 ± 0.6
same,promoter activity interaction Z-score,"0.091 µg/ml, genetic background: Δrob",0.576 ± 0.054
same,promoter activity interaction Z-score,"0.091 µg/ml, genetic background: ΔsoxS",1.75 ± 0.052
Cn1c(=O)c2c(ncn2C)n(C)c1=O [Caffeine],promoter activity interaction Z-score,"24.3 µg/ml, genetic background: wild type",0.925 ± 0.19
same,promoter activity interaction Z-score,"24.3 µg/ml, genetic background: ΔmarA",1.52 ± 0.3
same,promoter activity interaction Z-score,"24.3 µg/ml, genetic background: Δrob",0.0874 ± 0.094
same,promoter activity interaction Z-score,"24.3 µg/ml, genetic background: ΔsoxS",0.874 ± 0.41
same,promoter activity interaction Z-score,"48.5 µg/ml, genetic background: wild type",1.58 ± 0.15
same,promoter activity interaction Z-score,"48.5 µg/ml, genetic background: ΔmarA",1.47 ± 0.32
same,promoter activity interaction Z-score,"48.5 µg/ml, genetic background: Δrob",-0.0293 ± 0.12
same,promoter activity interaction Z-score,"48.5 µg/ml, genetic background: ΔsoxS",1.28 ± 0.27
same,promoter activity interaction Z-score,"97.1 µg/ml, genetic background: wild type",1.63 ± 0.018
same,promoter activity interaction Z-score,"97.1 µg/ml, genetic background: ΔmarA",2.83 ± 0.69
same,promoter activity interaction Z-score,"97.1 µg/ml, genetic background: Δrob",0.0326 ± 0.04
same,promoter activity interaction Z-score,"97.1 µg/ml, genetic background: ΔsoxS",1.55 ± 0.65
same,promoter activity interaction Z-score,"194.2 µg/ml, genetic background: wild type",3.65 ± 0.97
same,promoter activity interaction Z-score,"194.2 µg/ml, genetic background: ΔmarA",4.03 ± 0.93
same,promoter activity interaction Z-score,"194.2 µg/ml, genetic background: Δrob",0.103 ± 0.13
same,promoter activity interaction Z-score,"194.2 µg/ml, genetic background: ΔsoxS",2.91 ± 1.6
CCN(CC)CCOC(=O)c1ccc(N)cc1 [Procaine],promoter activity interaction Z-score,"1329.2 µg/ml, genetic background: wild type",0.474 ± 0.19
same,promoter activity interaction Z-score,"1329.2 µg/ml, genetic background: ΔmarA",1.13 ± 0.098
same,promoter activity interaction Z-score,"1329.2 µg/ml, genetic background: Δrob",-0.044 ± 0.24
same,promoter activity interaction Z-score,"1329.2 µg/ml, genetic background: ΔsoxS",0.558 ± 0.086
same,promoter activity interaction Z-score,"2658.5 µg/ml, genetic background: wild type",0.562 ± 0.12
same,promoter activity interaction Z-score,"2658.5 µg/ml, genetic background: ΔmarA",1.42 ± 0.24
same,promoter activity interaction Z-score,"2658.5 µg/ml, genetic background: Δrob",-0.0229 ± 0.4
same,promoter activity interaction Z-score,"2658.5 µg/ml, genetic background: ΔsoxS",0.555 ± 0.11
same,promoter activity interaction Z-score,"5317 µg/ml, genetic background: wild type",0.94 ± 0.094
same,promoter activity interaction Z-score,"5317 µg/ml, genetic background: ΔmarA",2.128 ± 0.015
same,promoter activity interaction Z-score,"5317 µg/ml, genetic background: Δrob",0.0444 ± 0.17
same,promoter activity interaction Z-score,"5317 µg/ml, genetic background: ΔsoxS",0.444 ± 0.23
same,promoter activity interaction Z-score,"10634 µg/ml, genetic background: wild type",1.63 ± 0.15
same,promoter activity interaction Z-score,"10634 µg/ml, genetic background: ΔmarA",2.15 ± 0.55
same,promoter activity interaction Z-score,"10634 µg/ml, genetic background: ΔsoxS",2.04 ± 0.25
